What all share (assay): NCI-60 one-dose screen, 48 h (100 = growth as untreated, 0 = no growth, -100 = all killed)
What all share (conditions): 10 µM unless noted

Test [1] concerns HCT-15 colon.
Test [2] deals with HT29 colon.
Test [3] relates to SNB-75 CNS.
Test [4] relates to SNB-19 CNS.
Test [5] relates to U251 CNS.
Test [6] deals with PC-3 prostate.
Test [7] concerns SK-MEL-5 melanoma.
Test [8] has as its system UACC-62 melanoma.
Test [9] concerns LOX IMVI melanoma.
Test [10] deals with SK-MEL-28 melanoma.
The test system of test [11] is SK-MEL-2 melanoma.
Test [12] has as its system EKVX NSCLC.
In test [13] the test system is SN12C renal.
In test [14] the test system is UO-31 renal.
Test [15] concerns TK-10 renal.
Test [16] has as its system ACHN renal.
Test [17] relates to CAKI-1 renal.
For test [18], the system named is A498 renal.
The subject of test [19] is CCRF-CEM leukemia.
Test [20] has as its system MOLT-4 leukemia.

The structures appear in SMILES notation. About 83,000 compounds went through this panel and 20% of them were active in at least one assay; those are over-represented in the sample as a whole.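 Compound tested at a single concentration for 48 hours in 96-well plates; a percent growth value below 10 was scored as active.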 A number with no mark means an inactive call. Active and inactive are the calls of the source.

As to `C=C(C)[C@@H]1CC[C@]2(C(=O)N3CCN(C)CC3)CC[C@]3(C)[C@H](CC[C@@H]4[C@@]5(C)CC[C@H](OP(=O)(OCC)OCC)C(C)(C)[C@@H]5CC[C@]43C)[C@@H]12`, the growth in test [1] was 60.2%; in test [2] it was 76.1%; in [3], 89.7%; in [4] it was 90.9%; in test [5], 78.8%; in [6], 44.3%. The growth is 69.7% in [7]; 81.6% in test [8]; 44.6% in test [9]; 104% in [10]; 106% in [11]; 72.8% in [12]. Besides, the growth is 84.7% in test [13]; 60.8% in test [14]; 108% in test [15]; 83.6% in test [16]; 61.2% in [17]; 96.4% in [18]. The growth is 35.4% in test [19] and 36.3% in [20].

As for `Brc1cccc(-c2cc(-c3ccc4c(c3)OC=CO4)[nH]n2)c1`, the growth was 21.1% in test [1]; 14% in [2]; 27.5% in test [3]; 48.6% in test [4]; 29% in test [5]; 54.1% in [6]. The growth is 22.8% in test [7]; 52.2% in test [8]; 45.6% in test [9]; 50% in test [10]; 58.7% in test [11]; 56.7% in test [12]. The growth in test [13] was 59.3%; in test [14] it was 50.4%; in [15], 108%; in test [16], 43.7%; in test [17], 29.9%; in test [18] it was 42.6%. Moreover, the figures for the growth in test [19] and in test [20] were 22% and 29.2%, respectively.

For `CC(C)[C@H]1c2[nH]c3ccccc3c2C[C@H]2C(=O)N(CCCCCCC(=O)NO)CC(=O)N12`, the growth in [1] was 97.5%; in test [2], 77.4%; in [3], 62.9%; in test [4], 86.7%; in test [5], 81%; in [6], 86%. Further, the growth in test [7] is 75%; in test [8], 56.2%; in test [9], 72.7%; in [10], 71.7%; in [11] it was 86.8%; in test [12], 93%. The growth was 90.2% in test [13]; 83.2% in [14]; 72% in test [15]; 98.2% in [16]; 86.2% in test [17]; 90% in test [18]. Moreover, the growth in test [19] is 27.8%; in test [20], 34.6%.

As to `COc1ccc(Cn2cc(C#N)c(N)c2C(C)=O)cc1`, the growth in test [1] is 98.5%; in [2], 112%; in [3], 84.5%; in test [4] it was 85.8%; in test [5] it was 109%; in test [6], 105%. Besides, the growth is 100% in test [7]; 87.1% in test [8]; 98.6% in test [9]; 109% in [10]; 106% in [11]; 104% in test [12]. The growth in test [13] is 89.8%; in [14], 95.9%; in test [15], 99.8%; in [16], 103%; in test [17] it was 93.6%; in test [18], 83.9%. In addition, the growth in test [19] was 94.7%; in [20], 101%.

Turning to `COc1cc(/C=N\NC(=O)c2ccc3nc(-c4ccc(Br)cc4)[nH]c3c2)cc(OC)c1OC`, the growth in test [1] is 79.4%; in test [2], 25.3%; in test [3], 57.1%; in test [4], 59.3%; in test [5] it was 45.1%; in test [6], 46.2%. Further, the growth was 27.5% in test [7]; 28.1% in test [8]; 35.2% in test [9]; 30.2% in [10]; 60.2% in test [11]; 78.2% in [12]. Further, the growth in [13] is 63.4%; in [14], 72.3%; in test [15] it was 58.9%; in test [16] it was 60.9%; in [17], 33.2%; in test [18] it was 20.8%. The growth is 25.8% in test [19] and 31.6% in test [20].

On to `O=C1C(SCc2ccccc2)=C(Cl)CN1c1ccccc1`, for which the growth in test [1] was 95.8%; in test [2], 106%; in test [3], 92.2%; in [4], 96.2%; in test [5] it was 101%; in test [6], 109%. The growth was 99.4% in test [7]; 93.1% in test [8]; 42.8% in test [9]; 98.9% in [10]; 110% in [11]; 97.9% in test [12]. Also, the growth in test [13] is 95.7%; in [14] it was -90.8% (active); in test [15], 136%; in [16], 94.7%; in test [17], 80.9%; in [18] it was 94.3%. In addition, the growth in test [19] is 86.1%; in test [20], 84.3%.

Consider `COc1cc2oc(-c3cccc(NC(=O)c4cccc([N+](=O)[O-])c4)c3)cc(=O)c2c(OC)c1OC`, for which the growth is 56% in test [1]; 66.4% in test [2]; -13.5% (active) in test [3]; 53.6% in test [4]; 41.9% in test [5]; 50.2% in [6]. Further, the growth in [7] is 55%; in test [8], 51%; in test [9] it was 33.4%; in test [10], 88.1%; in test [11], 91.5%; in [12], 63.9%. Further, the growth was 40.2% in test [13]; 37.8% in [14]; 92.7% in test [15]; 30.3% in [16]; 49.7% in test [17]; 72.9% in test [18]. In addition, the growth in test [19] was 59.7%; in test [20] it was 54%.

Source of the values: PubChem BioAssay (NCI).
